# High-throughput results as filed in PubChem.
# Tau fluor cs = counter-screen for tau fibril formation inhibitors. actives 0.93% (n = 280,000). tau K18 P301L Alexa594 fluorescence, heparin fibrillization. Potency, µM (titrated, usually from 57.7 µM). AID 1463; further: nearly all actives have a fitted effect of over 55% in size
#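 Human tau K18 P301L (15 uM unlabeled, 0.24 uM Alexa 594-labeled) in 100 mM sodium acetate pH 7 with 20 uM heparin, 6 hr at 37 C. ThT 30 uM added, 1 hr ambient; Alexa 594 FP and total fluorescence read at 555/632 nm.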
# Tau fibril ThT = blocks human tau fibril formation measured by thioflavin T; P10636; recombinant tau K18 P301L (four-repeat tau fragment), heparin-induced fibrillization, ThT fluorescence; Potency, µM (highest dose often 57.4 µM), usual class: inhibitors; actives 2.1% (n = 270,000); further: nearly all actives have a fitted effect of over 55% in size
# Target sequence (P10636 561-689 P618L limits assumed): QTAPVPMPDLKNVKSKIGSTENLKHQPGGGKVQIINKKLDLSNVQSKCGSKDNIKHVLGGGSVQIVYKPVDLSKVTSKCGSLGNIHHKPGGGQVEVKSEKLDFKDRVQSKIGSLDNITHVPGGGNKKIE
#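 Heparin-induced fibrillization of the P301L-mutant K18 repeat-domain fragment of human tau was followed by ThT binding in quantitative high-throughput format.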
# Tau FP inhib = blocks human tau fibril formation measured by polarization | AID 1468 | Potency, µM (highest dose often 57.7 µM), actives largely listed as inhibitors | K18 P301L tau heparin fibrillization, Alexa594 FP, 6 h | actives 0.39% (n = 280,000) | P10636; further: nearly all actives have a fitted effect of over 55% in size
#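 Steps: dispense K18 P301L tau (15 uM plus 0.24 uM Alexa 594 tracer, final) in pH 7 sodium acetate; add compound; add heparin (20 uM final); incubate 6 hr, 37 C; add ThT (30 uM final); after 1 hr ambient, read FP.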
# HttQ103 aggreg = reduces HttQ103-GFP aggregates in PC12 cells; PC12 HttQ103-GFP aggregates, Acumen cytometry, 40 h; Potency, µM (top dose mostly 46.1 µM), actives largely listed as inhibitors; actives 1.1% (n = 220,000); further: nearly all actives have a fitted effect of over 60% in size
#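 Read-out: GFP aggregate count by laser scanning cytometer (488 nm excitation, 500-530 nm emission, 1–25 µm objects >6 SD above background). Cells: PC12, inducible HTTex1-Q103-GFP, 100 nM tebufenozide; compounds titrated.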
# HTT cytoprotect = Huntington cell model cytoprotection by ATP luminescence; AID 1471; Potency, µM (top dose mostly 56.4 µM), usual class: activators; actives 0.14% (n = 230,000); PC12 HTT-Q103 induced, cytoprotection, ATP luminescence, 40 h; further: nearly all actives have a fitted effect of over 45% in size
#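 Compounds added alongside 100 nM tebufenozide, which induces toxic Q103 huntingtin exon 1-GFP in stable PC12 cells; surviving cells quantified by luminescent ATP measurement. Medium: phenol red-free DMEM, 5% equine and 5% calf serum.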
# Hits are given with their value; 0 = inactive; ? = inconclusive; - = no result given; ! = not active in a repeat; [ ] = remark or other dose. In the library only some 3.7% were active in any assay of this set; here they are far more common. The call rests on the fitted dose curve; in most records, active means well fitted curve in the direction sought with a large enough effect; inconclusive means small, poorly fitted or top-dose-only effect, or another doubt; inactive means no such curve, though single readings can be large; an effect the other way counts as inactive or inconclusive.
SMILES,Tau fluor cs,Tau fibril ThT,Tau FP inhib,HttQ103 aggreg,HTT cytoprotect
CCN1C(C(=O)c2ccccc2)=C(OC(=O)COc2ccc(C)cc2)c2ccccc2S1(=O)=O,0,?,0,-,-
COC(=O)CCCC1=CC2=CC(=O)C(C)(OC(=O)c3cccs3)C(=O)C2=CN1c1ccc(OC)cc1 (stereo unspecified),0[11.6 µM],10µM,?,0[9.22 µM],0[10 µM]
Oc1ccccc1-c1cc(-c2ccccc2Cl)[nH]n1,14µM[quencher],0,?,0,0
Cc1ccc(C(=O)NNC(=S)Nc2cccc3ccccc23)s1,0,13µM,?,?,0
COc1ccc(-c2nc3oc4cc(OC)ccc4c(=O)c3c(=O)n2Cc2ccco2)cc1,0,?,0,0,0[10 µM]
Cc1cc(C)c[n+](C2=C([O-])c3ccccc3C(=O)/C2=N\S(=O)(=O)c2cccs2)c1,0,0,0,0,0[1.9 µM]
C[C@H]1C(c2cccc(Cl)c2)=NN(c2ccccc2)[C@@H]1CO,16µM[quencher],?,0,-,-
CCCN(CCC)CC(O)Cn1cc(/C=C/C(=O)c2ccc(C)cc2)c2ccccc21 (stereo unspecified),?,17.8µM,0,-,-
CCn1nc([N+](=O)[O-])c(C(C#N)c2nc3ccccc3n2C)c(Cl)c1=O (stereo unspecified),?,11µM,0,0,0[10 µM]
COc1ccc(CCNC(=O)CCCn2c(=O)c3ccccc3n(CC(=O)Nc3ccccc3C)c2=O)cc1OC,0,0,0,-,-
COc1ccc2c(c1)-c1nc(/N=C/c3cccc(OC)c3O)sc1CC2,0,0,0,0,0[10 µM]
COC(=O)c1c(NC(=O)CS(=O)(=O)c2ccc(C)cc2)sc2c1CCCCC2,0,0,0,-,-
COc1ccc(OC)c(-c2nnc3n(Cc4ccc(C)cc4)c(=O)c4ccccc4n23)c1,0,0,0,-,-
COc1ccc(N=C2NN=C(c3ccc4c(c3)OCCO4)CS2)cc1,?,7.1µM,?,0[9.22 µM],0
COc1ccc(S(=O)(=O)Nc2cc(S(=O)(=O)c3ccccc3)c(O)c(C)c2C)cc1,0,0,0,-,-
COc1cc2[nH]c(C(=O)NN)c(N)c2cc1OC,22µM[quencher],16µM,?,0[9.22 µM],0[10 µM]
COc1cccc(N2CCN(c3c(C#N)c(C(F)(F)F)nn3C)CC2)c1,?,?,0,11µM,0
CC1(OC(=O)C2CCCC2)C(=O)C=C2C=C(c3ccsc3)N(C3CCCCC3)C=C2C1=O (stereo unspecified),0[11.6 µM],14.1µM!,?,0[9.22 µM],0[10 µM]
CCOC(=O)c1c(C)[nH]c(C)c1C(=O)CSc1nc2ccccc2c(=O)n1-c1ccc(C)cc1,?,0,0,?,0[1.9 µM]
COc1ccc(Nc2c3c(nc4ccc(NC(=O)/C=C/c5cc(OC)c(OC)c(OC)c5)cc24)CCCC3)cc1OC,?,?,0,-,-
O=C1S/C(=C\C=C\c2ccco2)C(=O)N1c1ccccc1,?,14µM,?,?,0[10 µM]
CCOc1c(O)ccc(/C=C2\SC(=S)NC2=O)c1[N+](=O)[O-],?,10µM,?,0,0
O=C(O)C(=O)/C(=C\c1ccc([N+](=O)[O-])cc1)c1ccc2ccccc2n1,0,15.8µM,0,0,0
COc1ccccc1C(=O)NN1C(=O)/C(=C/c2cccn2C)SC1=S,?,?,0,0[9.22 µM],0[10 µM]
Cc1ccc(C(NC(=O)C(C)C)c2cc([N+](=O)[O-])c3cccnc3c2O)cc1 (stereo unspecified),0,?,0,20µM,0[10 µM]
SMILES,Tau fluor cs,Tau fibril ThT,Tau FP inhib,HttQ103 aggreg,HTT cytoprotect
CCOc1ccccc1NC(=O)Cn1ncc2c([nH]c3ccccc32)c1=O,0,0,?,-,-
CN(C)CCN(c1ccccn1)c1ccccn1,-,-,-,-,0[10 µM]
Oc1c(C=Nc2cccc3cccnc23)sc2ccccc12,?,?,0,0,0
CSc1nc(-c2ccc(C)cc2)nc(C(Cl)Cl)n1,0,0,0,?,0
O=[N+]([O-])c1ccc(N2CCN(C(=S)NC3CCCCC3)CC2)cc1,?,10µM,0,?,0
CSc1ccc(CNC(=O)CN2C(=O)C3CCCCN3c3ccc(C(=O)N4CCCC4)cc32)cc1 (stereo unspecified),0,0,0,-,-
CC1=C(C(=O)O)N2C(=O)[C@@H](NC(=O)C(N)c3ccccc3)[C@H]2SC1 (stereo partly specified),0,0,0,-,-
CCOC(=O)c1sc(=S)n(Cc2ccccc2)c1N,16µM[quencher],0,0,0,0
